Hits are enriched below; roughly 5.9% of the tested compounds scored in any of these assays.
Rtt109 Vps75 – inhibitors of C. albicans Rtt109/Vps75 HAT, primary screen, biochemical, ThioGlo CoA-SH fluorescence, plate reader. purified Rtt109/Vps75, 4 h. inhibition, % at 34.9 µM. 330,000 compounds, 0.16% hits. AID 540336, 2011;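 active = inhibition of at least 50% in every replicate; inconclusive = best replicate reaches 50% inhibition but some replicates fall short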
Target sequence (Q5AAJ8 whole entry, looked up): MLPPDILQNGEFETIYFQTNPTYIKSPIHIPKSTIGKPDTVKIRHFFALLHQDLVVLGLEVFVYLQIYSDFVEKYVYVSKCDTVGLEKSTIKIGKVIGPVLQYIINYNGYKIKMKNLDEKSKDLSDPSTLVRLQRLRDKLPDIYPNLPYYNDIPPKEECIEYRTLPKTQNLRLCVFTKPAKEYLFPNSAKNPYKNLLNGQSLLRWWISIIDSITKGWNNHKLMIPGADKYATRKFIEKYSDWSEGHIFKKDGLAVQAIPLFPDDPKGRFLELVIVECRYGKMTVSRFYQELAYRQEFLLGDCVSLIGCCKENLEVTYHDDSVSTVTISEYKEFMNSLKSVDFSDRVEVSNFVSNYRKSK
rCAG binder – binders of r(CAG) RNA repeats, primary screen, biochemical, fluorescence; 370,000 compounds, 1.3% hits; r(CAG) RNA repeat, TO-PRO-1 dye displacement fluorescence; AID 651821, 2012; inhibition, % at 3 µM;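 active = inhibition above the plate cutoff, the mean of all test compounds on that plate plus 3 SD, cut at about 35% in these data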;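 also: 0% = DMSO alone and 100% = 100 µM mitoxantrone as full dye displacement; higher means more dye released from RNA so lower well fluorescence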
ALR H2O2 inh – inhibitors of human ALR sulfhydryl oxidase, primary screen, biochemical, H2O2 detection, HRP-luminol luminescence, single point; inhibition, % (test concentration not listed); 290,000 compounds, 3.8% hits; FAD-linked sulfhydryl oxidase ALR (Homo sapiens), P55789; AID 485317, 2010; purified ALR, DTT oxidation;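 active = mean replicate inhibition above about 79%, with every replicate also reaching it, limit read from the data; inconclusive = only one of the two criteria met; inactive = mean below limit and not every replicate reaching it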
Target sequence (P55789 whole entry, looked up): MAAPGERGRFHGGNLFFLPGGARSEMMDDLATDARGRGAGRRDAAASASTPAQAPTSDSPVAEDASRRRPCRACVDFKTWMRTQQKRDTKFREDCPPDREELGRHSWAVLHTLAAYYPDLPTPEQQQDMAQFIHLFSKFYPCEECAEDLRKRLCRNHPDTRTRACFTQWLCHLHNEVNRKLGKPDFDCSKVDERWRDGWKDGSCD
ABHD5-PLIN5 inh – ABHD5-PLIN5 interaction inhibitors, primary screen, cell lysate, split luciferase complementation, luminescence; Perilipin-5 (Homo sapiens) + 1-acylglycerol-3-phosphate O-acyltransferase ABHD5 (Homo …; Split G. princeps luciferase complementation, 4 h; inhibition, % at 4 µM; 360,000 compounds, 0.78% hits;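 active = inhibition above the mean inhibition across every tested compound plus 3 SD, cut at about 22% in these data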;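 also: 0% = DMSO only wells and the 100% control is not disclosed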
LANA-H2B inh – blockers of LANA interaction with H2A/H2B – biochemical, FP readout, HTS, primary screen. cell-free LANA-H2A/H2B peptide, fluorescence polarization. inhibition, % (no concentration beside the values). 320,000 compounds, 0.6% hits; in the data active = inhibition mostly above about 10%, no sharp cut-off; inactive = mostly below about 6.7%
PRMT1 FP inh – PRMT1 methyltransferase inhibitors, primary screen, biochemical, fluorescence polarization; AID 652257, 2013; inhibition, % at 2.79 µM; recombinant PRMT1, activity-based probe fluorescence polarization; 370,000 compounds, 1.3% hits; Protein arginine N-methyltransferase 1 (Homo sapiens), Q99873;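 active = inhibition above about 21% made by adding two undisclosed values, limit read from the data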
rCAG binder conf – small molecules binding CAG repeat RNA – biochemical, fluorescence, confirmation; shares compounds with rCAG binder; r(CAG) RNA repeat, TO-PRO-1 dye displacement fluorescence; inhibition, % at 3 µM; 4,300 compounds, 70% hits; AID 652065, 2013;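 active = inhibition above a per-plate cutoff, the mean inhibition of sample wells plus 3 SD, cut at about 35% in these data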;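 also: loss of TO-PRO-1 fluorescence as compound displaces dye from 1x1 AA loop RNA; 0% = DMSO only wells and 100% = 100 µM mitoxantrone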
dCAG dye counter – displacement of TO-PRO-1 from CAG DNA duplex, counter-screen for rCAG RNA repeat binder project, biochemical, fluorescence, TO-PRO-1 dye, d(CAG) DNA oligo; shares compounds with rCAG binder; d(CAG) DNA oligo TO-PRO-1 dye displacement; inhibition, % at 3 µM; 4,300 compounds, 94% hits; AID 652068, 2013;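 active = inhibition above its plate's cutoff, the mean test-well inhibition plus 3 SD, cut at about 4.8% in these data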;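 also: 0% = DNA dye mix with DMSO and 100% = 100 µM mitoxantrone; hits displace the dye from DNA and so lower well fluorescence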
DNA CAG DR – inhibitors of DNA CAG/GTC TO-PRO-1 complex, dose response, counter-screen for rCAG RNA repeat binder project, biochemical, fluorescence, TO-PRO-1 dye; shares compounds with rCAG binder; DNA CAG/GTC duplex TO-PRO-1 dye displacement fluorescence; IC50, µM; 250 compounds, 20% hits; in the data active = IC50 below about 10 µM
* marks the source's active call; other numbers are inactive results; i = inactive; ? = inconclusive; . = not tested or not shown.

SMILES	Rtt109 Vps75	rCAG binder	ALR H2O2 inh	ABHD5-PLIN5 inh	LANA-H2B inh	PRMT1 FP inh	rCAG binder conf	dCAG dye counter	others
CC(C)Cn1nc(NS(=O)(=O)c2cccc3nonc23)c2cc3ccccc3nc21	3.0	53.3*	97.3*	1.0	-0.1	3.8	38.5*	11.8*
CC1=NN(c2cccc(C(=O)O)c2)C(=O)/C1=C\C=C\c1ccco1	-5.9	56.1*	83.1*	13.9	-5.7	26.7*	64.2*	26.3*
O=C1NN(c2ccccc2)C(=O)/C1=C\c1ccc(-c2cc([N+](=O)[O-])ccc2O)o1	-2.7	35.6*	.	-3.7	.	0.8	44.4*	19.0*
CCCc1cn(CC(C)n2c(=O)c3ccccc3n2Cc2cc(C(C)C)no2)nn1 (stereo not drawn)	.	-0.4	.	-2.0	.	-4.9	.	.
CN(Cc1ccccc1)C(=O)c1cccc(NC(=O)Cc2ccc(NC(=O)C3CCCN(C(=O)c4ccccc4)C3)cc2)c1 (stereo not drawn)	-2.2	5.5	.	18.4	.	-2.5	.	.
C[C@@H]1CN([C@@H](C)CO)C(=O)CCCn2cc(nn2)CO[C@H]1CN(C)C(=O)Nc1ccc(C(C)(C)C)cc1	.	-2.6	.	.	.	-5.3	.	.
Cc1nn(-c2ccccc2)c2c1C(c1ccc(O)c(O)c1)N1C(=N2)C(Nc2ccccc2)=Nc2ccccc21 (stereo not drawn)	-7.7	18.2	2.9	-4.6	3.4	-5.9	.	.
CC(C)Oc1ccc(C(=O)O)cc1	-3.7	-1.8	4.5	9.8	-0.8	8.1	.	.
C[C@@H]1CN([C@H](C)CO)C(=O)c2cc(C#CC3CC3)cnc2O[C@H]1CN(C)S(C)(=O)=O	.	2.2	.	-2.7	.	0.2	.	.
Cc1cc(C(c2ccc(C)o2)c2ccc(C)o2)c(O)c([N+](=O)[O-])c1	-2.1	54.1*	14.9	7.2	-0.5	21.1	17.5	8.5*
COc1cc(/C=C2/SC(=O)NC2=O)ccc1OC(=O)c1ccco1	-2.0	13.0	21.6	-7.2	0.8	1.8	.	.
COc1ccc(C(=O)OCC(=O)Nc2ncc([N+](=O)[O-])s2)cc1OC	-2.5	52.1*	48.5	-10.9	-1.7	21.0	73.7*	41.4*
CSc1ncnc2c1ncn2CCCNc1ccc(C)c(C)c1	.	-2.1	.	-4.9	.	5.8	.	.
O=S1(=O)c2ccc(Br)cc2OC[C@H](Cc2ccccc2)N1Cc1cn(CCC2OCCCO2)nn1	.	-1.2	.	.	.	-3.2	.	.
Cc1cc(NC(=O)c2ccccc2)c(Cl)cc1N	3.9	-0.8	.	7.1	.	-6.7	.	.
CCn1c(=O)c(-c2cc(=O)[nH][nH]2)c(O)c2ccccc21	2.8	6.1	26.8	-3.2	3.2	7.1	.	.
Cc1cc(/C=C2\SC(=S)NC2=O)c(C)n1-c1ccccc1	.	48.2*	.	-0.9	-0.7	-2.7	35.8*	16.4*
Cc1cc(NC(=O)/C=C/c2ccccc2Cl)no1	-14.8	2.2	11.6	-9.2	-3.6	0.5	.	.
CCOC(=O)CC1CCCCN1C(=O)c1cc(COc2cccc3cnccc23)on1 (stereo not drawn)	0.4	-7.5	-13.1	6.5	6.0	-2.4	.	.
COc1cc(N=Nc2cccc(S(N)(=O)=O)c2)c2ccccc2c1N	-0.1	51.9*	12.6	14.3	-1.6	-8.0	20.2	12.4*
Cc1cc(N2CCN(CC(C)(C)O)C[C@H]2C)ccc1N1CCN(CC(C)(C)O)[C@@H](C)C1	.	2.2	.	.	.	-4.3	.	.
O=C(CCc1ccccc1)Nc1cc2c3c(c1)CCC(=O)N3CCC2	-2.6	41.6*	-3.3	-1.2	5.4	1.2	7.6	1.3
O=C(O)/C(CC(=O)c1ccc(Cl)cc1)=N/Nc1ccc([N+](=O)[O-])cc1[N+](=O)[O-]	12.7	91.7*	97.5*	-6.2	2.3	4.8	89.5*	66.1*
O=S(=O)(c1cc(O)ccc1O)c1cccc2c(S(=O)(=O)c3cc(O)ccc3O)cccc12	10.0	42.8*	92.7*	13.1	1.9	11.8	36.2*	24.4*
COc1ccccc1/C=C/C1=NC(=C\C=C/c2ccccc2)/C(=O)O1	2.3	46.0*	14.8	1.6	2.3	0.2	32.9	13.9*
SMILES	Rtt109 Vps75	rCAG binder	ALR H2O2 inh	ABHD5-PLIN5 inh	LANA-H2B inh	PRMT1 FP inh	rCAG binder conf	dCAG dye counter	others
O=C(COC(=O)c1ccc2ccccc2n1)Nc1ccccc1F	5.6	-1.1	-9.8	-6.8	1.2	1.3	.	.
c1ccc2c(c1)C1=NCCN1c1ccccc1-2	.	3.0	.	2.1	.	1.9	.	.
CCC(C)(C)NC(=O)C(c1ccc(C)cc1)N(CC1CCCO1)C(=O)CCC(=O)Nc1ccccn1 (stereo not drawn)	10.7	-0.7	-8.9	-2.2	9.5	-0.6	.	.
CCc1ccccc1NC(=O)c1cc(C)nn1-c1ccccc1	.	-1.5	.	.	.	-1.3	.	.
CCOc1cc(/C=C\c2nc(O)c([N+](=O)[O-])c(=O)[nH]2)ccc1OC(C)CC (stereo not drawn)	-4.6	44.7*	?	5.2	2.4	-0.7	45.7*	9.5*	DNA CAG DR=>29.9
O=C(O)CCC(=O)Nc1sc2c(c1C(=O)Nc1cccc3ccccc13)CCCCC2	42.7	43.2*	-7.5	-17.7	-3.6	23.9*	28.5	15.3*
Cc1[nH]n(-c2ccc(Br)cc2)c(=O)c1C=Nc1ccc(S(=O)(=O)Nc2nccs2)cc1	-4.1	54.0*	1.3	-9.0	-2.4	5.0	80.7*	46.9*
Nc1[nH]c(C(=O)c2ccccc2)c(-c2ccccn2)c1C(=O)c1c[nH]c2ccc(F)cc12	.	8.2	.	.	.	3.1	.	.

Bioassay records from PubChem BioAssay.
